Reference: PubChem BioAssay (Tox21)
“And” between values parts separate entries of the source, which are not always exact repeats. Equal entries are not always repeated. Results filed as inconclusive are left out. A structure can be active in one record and inactive in another. The source made the active and inactive calls. Unless noted, the call rests on the fitted dose curve; in most records, active means well fitted curve in the direction sought with a large enough effect in the repeat runs; inconclusive means weak or mixed curves; inactive means no such curve, though single readings can be large; an effect the other way counts as inactive or inconclusive.

Tests used:
[1] = qHTS assay to identify small molecule antagonists of the estrogen related receptor (ERR) signaling pathway from Tox21 library (AID 1224848); further: nearly all actives have a fitted effect of over 50% in size
In short: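 Compounds dissolved in DMSO are pin-transferred onto ERR reporter cells (2,000 per well) that have settled for 6 h at 37 C. Plates then incubate 18 h at 37 C before ONE-Glo luciferase reagent and a luminescence read 30 min later.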

[2] = qHTS assay to identify small molecule agonists of the estrogen related receptor (ERR) signaling pathway from Tox21 library (AID 1224849; calls by dose curve; further: nearly all actives have a fitted effect of over 15% in size); conditions: ERR reporter cell line, ONE-Glo luciferase, 18 h; at 92.4 µM (top of the series)
In short: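 Luminescence readout (ONE-Glo, 30 min RT) after 18 h compound exposure at 37 C of NTP-supplied ERR reporter cells; cells were plated 6 h before compound addition by pin tool.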

[3] = qHTS RealTime-Glo MT Cell Viability Assay in HepG2 cells - 24 hour (AID 1224867); further: nearly all actives have a fitted effect of over 50% in size
In short: (§1)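 Compound treatment began 5 h after plating HepG2 cells (600/well) with NanoLuc luciferase and prosubstrate. Plates stayed at 37 C for 40 h; luminescence was captured at six time points, 0 h through 40 h.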

[4] = qHTS RealTime-Glo MT Cell Viability Assay in HEK293 cells - 32 hour (AID 1224868); further: nearly all actives have a fitted effect of over 50% in size; further: potency means the concentration at half of the fitted maximal effect
In short: (§2)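 Quantitative high-throughput screen of the Tox21 10K library in HEK293: cells and RealTime-Glo reagents plated together, compound added at 5 h, luminescence monitored through 40 h at 37 C.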

[5] = A CellTox Green Cytotoxicity Assay to monitor cytotoxicity in HEK293 cells - 0 hour (AID 1224869); further: nearly all actives have a fitted effect of over 50% in size; further: potency means the concentration at half of the fitted maximal effect
In short: (§3)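 Read-out: fluorescence of a cell-impermeant cyanine dye staining DNA of dead cells, proportional to cytotoxicity. HEK293, 600 cells/well with reagent, compound (23 nL DMSO) added after 5 h; reads at 0, 8, 16, 24, 32, 40 h.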

[6] = qHTS RealTime-Glo MT Cell Viability Assay in HepG2 cells - 40 hour (AID 1224870); further: nearly all actives have a fitted effect of over 50% in size
In short: (§4)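 HepG2 cells (600/well) mixed with RealTime-Glo MT reagent, settled 5 h at 37 C/5% CO2 before compound addition. Nonlytic NanoLuc luminescence from viable-cell prosubstrate reduction read repeatedly during 40 h treatment at 37 C.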

[7] = A CellTox Green Cytotoxicity Assay to monitor cytotoxicity in HEK293 cells - 40 hour (AID 1224871); further: nearly all actives have a fitted effect of over 45% in size; further: potency means the concentration at half of the fitted maximal effect
In short: as §3

[8] = qHTS RealTime-Glo MT Cell Viability Assay in HEK293 cells - 16 hour (AID 1224872)
In short: as §2

[9] = qHTS RealTime-Glo MT Cell Viability Assay in HepG2 cells - 8 hour (AID 1224873); further: nearly all actives have a fitted effect of over 55% in size
In short: as §4

[10] = qHTS RealTime-Glo MT Cell Viability Assay in HEK293 cells - 40 hour (AID 1224874); conditions: RealTime-Glo luminescence; max response: stronger effect = lower value; further: nearly all actives have a fitted effect of over 50% in size; further: potency means the concentration at half of the fitted maximal effect
In short: (§5)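 Luminescence readout at each listed time point; HEK293, 600 cells/well, RealTime-Glo MT reagent added with cells; compounds pinned (23 nL in DMSO) after 5 h at 37 C; continuous culture at 37 C.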

[11] = A CellTox Green Cytotoxicity Assay to monitor cytotoxicity in HEK293 cells - 24 hour (AID 1224875); further: nearly all actives have a fitted effect of over 45% in size
In short: as §3

[12] = A CellTox Green Cytotoxicity Assay to monitor cytotoxicity in HepG2 cells - 16 hour (AID 1224876); further: nearly all actives have a fitted effect of over 45% in size; further: potency means the concentration at half of the fitted maximal effect
In short: (§6)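 HepG2, 600 cells/well premixed w/ CellTox Green; 5 h settle, 37 C/5% CO2; pintool cpd add (DMSO); 37 C, 40 h; fluorescence read at 0, 8, 16, 24, 32, 40 h.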

[13] = qHTS RealTime-Glo MT Cell Viability Assay in HepG2 cells - 32 hour (AID 1224877); further: nearly all actives have a fitted effect of over 55% in size
In short: as §1

[14] = A CellTox Green Cytotoxicity Assay to monitor cytotoxicity in HepG2 cells - 24 hour (AID 1224878); further: nearly all actives have a fitted effect of over 45% in size; further: potency means the concentration at half of the fitted maximal effect
In short: as §6

[15] = A CellTox Green Cytotoxicity Assay to monitor cytotoxicity in HepG2 cells - 40 hour (AID 1224879); further: nearly all actives have a fitted effect of over 40% in size; further: potency means the concentration at half of the fitted maximal effect
In short: as §6

[16] = qHTS RealTime-Glo MT Cell Viability Assay in HEK293 cells - 0 hour (AID 1224880)
In short: as §5

[17] = A CellTox Green Cytotoxicity Assay to monitor cytotoxicity in HEK293 cells - 32 hour (AID 1224881); further: nearly all actives have a fitted effect of over 40% in size; further: potency means the concentration at half of the fitted maximal effect
In short: as §3

[18] = A CellTox Green Cytotoxicity Assay to monitor cytotoxicity in HepG2 cells - 0 hour (AID 1224882); further: nearly all actives have a fitted effect of over 35% in size; further: potency means the concentration at half of the fitted maximal effect
In short: as §6

[19] = qHTS assay to identify small molecule agonists of H2AX - cell viability counter screen (AID 1224847; calls by dose curve; further: nearly all actives have a fitted effect of over 30% in size; further: potency means the concentration at half of the fitted maximal effect)
In short: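 CHO-K1 wt, 1000 cells/well, o/n 37C; cpds 15 conc, 3 h 37C, 0.76% DMSO; CellTiter-Glo, 30 min RT, luminescence.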

[20] = A CellTox Green Cytotoxicity Assay to monitor cytotoxicity in HepG2 cells - 32 hour (AID 1224883); further: nearly all actives have a fitted effect of over 50% in size; further: potency means the concentration at half of the fitted maximal effect
In short: as §6
On the % scale 0 is the no-effect control and ±100 the full control effect.

COC(=O)c1ccccc1N
inactive: Potency [1] | activity change, positive = activation [2] 4.73% and 5.15% | outcome [3] | Potency [4] | Potency [5] | outcome [6] | Potency [7] | outcome [8] | outcome [9] | max response [10] 1.4% and 10.1% | Potency [11] | Potency [12] | outcome [13] | Potency [14] | Potency [15] | outcome [16] | Potency [17] | Potency [18]

CCN(CC)CCO
inactive: Potency [19] | outcome [3] | Potency [4] | Potency [5] | outcome [6] | Potency [7] | outcome [8] | outcome [9] | max response [10] 2.53% and -12.7% | Potency [11] | Potency [12] | outcome [13] | Potency [14] | Potency [15] | outcome [16] | Potency [17] | Potency [18] | Potency [20]

CCNc1nc(NC(C)(C)C)nc(SC)n1
inactive: Potency [19] | outcome [3] | Potency [5] | outcome [6] | Potency [7] | outcome [8] | outcome [9] | Potency [11] | Potency [12] | outcome [13] | Potency [14] | Potency [15] | outcome [16] | Potency [17] | Potency [18] | Potency [20]
active: Potency [4] 43.1 µM | Potency [10] 27.2 µM

CON(C)C(=O)Nc1ccc(Cl)c(Cl)c1
inactive: Potency [1] | activity change, positive = activation [2] -4.36% and -0.559% | outcome [3] | Potency [5] | outcome [6] | Potency [7] | outcome [8] | outcome [9] | max response [10] -28.4% | Potency [11] | Potency [12] | outcome [13] | Potency [14] | Potency [15] | outcome [16] | Potency [17] | Potency [18]
active: Potency [4] 43.6 µM | Potency [10] 43.6 µM

c1ccc(-c2ccccc2)cc1
49.4 µM (active) and inactive: Potency [15]
inactive: Potency [19] | outcome [3] | Potency [4] | Potency [5] | outcome [6] | Potency [7] | outcome [8] | outcome [9] | max response [10] -0.911% and -11.7% | Potency [11] | Potency [12] | outcome [13] | Potency [14] | outcome [16] | Potency [17] | Potency [18] | Potency [20]

O=S(=O)(c1ccc(Cl)cc1)c1cc(Cl)c(Cl)cc1Cl
active: Potency [19] 89.6 µM
inactive: outcome [3] | Potency [4] | Potency [5] | outcome [6] | Potency [7] | outcome [8] | outcome [9] | Potency [11] | Potency [12] | outcome [13] | Potency [14] | Potency [15] | outcome [16] | Potency [17] | Potency [18]

C=CCO
inactive and 34.7 µM (active): Potency [7]
inactive and 38.9 µM (active): Potency [17] | Potency [18]
inactive and 24.5 µM (active): Potency [12] | Potency [14] | Potency [15] | Potency [20]
inactive: Potency [19] | outcome [3] | Potency [4] | outcome [6] | outcome [8] | outcome [9] | max response [10] 4.57% and 0.311% | outcome [13] | outcome [16]
inactive and 43.6 µM (active): Potency [5]

CN(C)[C@@H]1C(=O)C(C(N)=O)=C(O)[C@@]2(O)C(=O)C3=C(O)c4c(O)cccc4[C@@](C)(O)[C@H]3C[C@@H]12
inactive: Potency [19] | outcome [3] | Potency [4] | Potency [5] | outcome [6] | Potency [7] | outcome [8] | outcome [9] | max response [10] 8.71% and 13.3% and -4.27% | Potency [11] | Potency [12] | outcome [13] | Potency [14] | Potency [15] | outcome [16] | Potency [17] | Potency [18] | Potency [20]

C#CCN(C)[C@H](C)Cc1ccccc1
inactive: Potency [19] | outcome [3] | Potency [4] | Potency [5] | outcome [6] | Potency [7] | outcome [8] | outcome [9] | max response [10] 3.52% and 3.78% | Potency [11] | Potency [12] | outcome [13] | Potency [14] | Potency [15] | outcome [16] | Potency [17] | Potency [18] | Potency [20]

CNC(=O)Oc1ccccc1OC(C)C
inactive: Potency [1] | activity change, positive = activation [2] 0.314% | outcome [3] | Potency [4] | Potency [5] | outcome [6] | Potency [7] | outcome [8] | outcome [9] | max response [10] 0.581% and -1.94% | Potency [11] | Potency [12] | outcome [13] | Potency [14] | Potency [15] | outcome [16] | Potency [17] | Potency [18] | Potency [20]

Cc1ccc(N)cc1Cl
inactive: outcome [3] | Potency [4] | Potency [5] | outcome [6] | Potency [7] | outcome [8] | outcome [9] | max response [10] -5.66% and 1.08% | Potency [11] | Potency [12] | outcome [13] | Potency [14] | Potency [15] | outcome [16] | Potency [17] | Potency [18]

Cc1cc(-c2cc(C)c(N)c(C)c2)cc(C)c1N
inactive: outcome [3] | Potency [4] | Potency [5] | outcome [6] | Potency [7] | outcome [8] | outcome [9] | max response [10] -25.8% and -12.6% | Potency [11] | Potency [12] | outcome [13] | Potency [14] | Potency [15] | outcome [16] | Potency [17] | Potency [18]

c1cc2c3c(cccc3c1)CC2
inactive and 43.6 µM (active): Potency [7]
inactive and 49 µM (active): Potency [17]
inactive: outcome [3] | Potency [4] | Potency [5] | outcome [6] | outcome [8] | outcome [9] | max response [10] 0.321% and -19.1% | Potency [12] | outcome [13] | Potency [14] | Potency [15] | outcome [16] | Potency [18]
